ChEMBL document CHEMBL1961873, “Compounds: GSK PKIS; Assays: Nanosyn kinase panel” (2012)

Columns and labels:
[1] = target: Serine/threonine-protein kinase 26 (Homo sapiens) (UniProt Q9P289); conditions: at 1 µM;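 further: mean inhibition of MST4 kinase activity, reported from the GSK PKIS inhibitor-set screening panel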
[2] = target: Serine/threonine-protein kinase PAK 1 (Homo sapiens) (UniProt Q13153); conditions: at 0.1 µM
[3] = target: Serine/threonine-protein kinase PAK 1 (Homo sapiens) (UniProt Q13153); conditions: at 1 µM
[4] = target: Serine/threonine-protein kinase PAK 2 (Homo sapiens) (UniProt Q13177); conditions: at 0.1 µM
Chain of Serine/threonine-protein kinase PAK 2 (Homo sapiens) (Q13177 whole entry): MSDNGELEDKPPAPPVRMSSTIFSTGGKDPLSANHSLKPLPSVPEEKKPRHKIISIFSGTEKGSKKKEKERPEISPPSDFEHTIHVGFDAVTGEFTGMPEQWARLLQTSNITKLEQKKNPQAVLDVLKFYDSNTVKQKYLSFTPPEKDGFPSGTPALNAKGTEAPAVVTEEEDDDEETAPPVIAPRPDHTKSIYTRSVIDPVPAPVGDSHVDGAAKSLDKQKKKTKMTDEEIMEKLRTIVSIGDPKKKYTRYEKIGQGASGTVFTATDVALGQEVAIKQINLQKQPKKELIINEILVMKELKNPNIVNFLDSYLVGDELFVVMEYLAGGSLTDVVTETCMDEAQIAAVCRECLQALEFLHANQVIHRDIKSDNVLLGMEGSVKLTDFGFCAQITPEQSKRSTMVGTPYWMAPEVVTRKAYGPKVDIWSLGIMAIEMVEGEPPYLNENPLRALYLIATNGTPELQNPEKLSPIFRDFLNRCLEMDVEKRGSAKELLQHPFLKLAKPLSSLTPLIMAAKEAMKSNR

[5] = target: Serine/threonine-protein kinase PAK 2 (Homo sapiens) (UniProt Q13177); conditions: at 1 µM
[6] = target: Serine/threonine-protein kinase PAK 3 (Homo sapiens) (UniProt O75914); conditions: at 0.1 µM
Chain of Serine/threonine-protein kinase PAK 3 (Homo sapiens) (O75914 whole entry, looked up): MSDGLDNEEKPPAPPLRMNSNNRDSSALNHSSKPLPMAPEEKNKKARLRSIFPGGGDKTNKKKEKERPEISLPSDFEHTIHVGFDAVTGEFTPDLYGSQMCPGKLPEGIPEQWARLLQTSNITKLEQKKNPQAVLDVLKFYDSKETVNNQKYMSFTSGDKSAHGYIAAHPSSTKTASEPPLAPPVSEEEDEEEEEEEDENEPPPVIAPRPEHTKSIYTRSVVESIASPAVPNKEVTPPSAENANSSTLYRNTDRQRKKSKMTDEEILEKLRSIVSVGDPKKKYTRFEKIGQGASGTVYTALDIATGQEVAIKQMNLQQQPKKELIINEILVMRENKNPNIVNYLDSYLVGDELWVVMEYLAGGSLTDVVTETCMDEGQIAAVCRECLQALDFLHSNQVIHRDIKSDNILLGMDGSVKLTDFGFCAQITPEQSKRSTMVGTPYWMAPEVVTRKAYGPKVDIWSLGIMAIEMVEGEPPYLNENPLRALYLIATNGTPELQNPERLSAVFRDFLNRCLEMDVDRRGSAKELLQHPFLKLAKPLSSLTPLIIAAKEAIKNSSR

[7] = target: Serine/threonine-protein kinase PAK 3 (Homo sapiens) (UniProt O75914); conditions: at 1 µM
[8] = target: Serine/threonine-protein kinase PAK 5 (Homo sapiens) (UniProt Q9P286); conditions: at 0.1 µM
Chain of Serine/threonine-protein kinase PAK 5 (Homo sapiens) (Q9P286 whole entry, looked up): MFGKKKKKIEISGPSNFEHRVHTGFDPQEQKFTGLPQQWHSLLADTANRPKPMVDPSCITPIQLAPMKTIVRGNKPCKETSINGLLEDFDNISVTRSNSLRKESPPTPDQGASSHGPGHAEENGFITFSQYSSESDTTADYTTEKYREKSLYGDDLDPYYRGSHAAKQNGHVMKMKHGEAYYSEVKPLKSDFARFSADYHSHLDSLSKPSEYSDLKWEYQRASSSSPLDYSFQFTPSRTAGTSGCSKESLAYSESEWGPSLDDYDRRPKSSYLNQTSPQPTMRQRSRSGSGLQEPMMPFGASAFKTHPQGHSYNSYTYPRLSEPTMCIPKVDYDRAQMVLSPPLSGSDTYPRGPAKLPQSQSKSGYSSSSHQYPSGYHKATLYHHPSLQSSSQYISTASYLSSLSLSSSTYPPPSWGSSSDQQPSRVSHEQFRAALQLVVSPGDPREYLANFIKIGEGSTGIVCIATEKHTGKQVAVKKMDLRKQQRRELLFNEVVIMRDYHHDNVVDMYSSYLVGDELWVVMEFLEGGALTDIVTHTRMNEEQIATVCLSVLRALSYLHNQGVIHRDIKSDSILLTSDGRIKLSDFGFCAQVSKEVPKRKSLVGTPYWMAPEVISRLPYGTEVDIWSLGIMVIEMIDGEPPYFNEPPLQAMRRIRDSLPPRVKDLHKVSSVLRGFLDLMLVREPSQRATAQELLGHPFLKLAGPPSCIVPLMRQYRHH

[9] = target: Serine/threonine-protein kinase PAK 5 (Homo sapiens) (UniProt Q9P286); conditions: at 1 µM
[10] = target: Serine/threonine-protein kinase PAK 6 (Homo sapiens) (UniProt Q9NQU5); conditions: at 0.1 µM
Chain of Serine/threonine-protein kinase PAK 6 (Homo sapiens) (Q9NQU5 whole entry, looked up): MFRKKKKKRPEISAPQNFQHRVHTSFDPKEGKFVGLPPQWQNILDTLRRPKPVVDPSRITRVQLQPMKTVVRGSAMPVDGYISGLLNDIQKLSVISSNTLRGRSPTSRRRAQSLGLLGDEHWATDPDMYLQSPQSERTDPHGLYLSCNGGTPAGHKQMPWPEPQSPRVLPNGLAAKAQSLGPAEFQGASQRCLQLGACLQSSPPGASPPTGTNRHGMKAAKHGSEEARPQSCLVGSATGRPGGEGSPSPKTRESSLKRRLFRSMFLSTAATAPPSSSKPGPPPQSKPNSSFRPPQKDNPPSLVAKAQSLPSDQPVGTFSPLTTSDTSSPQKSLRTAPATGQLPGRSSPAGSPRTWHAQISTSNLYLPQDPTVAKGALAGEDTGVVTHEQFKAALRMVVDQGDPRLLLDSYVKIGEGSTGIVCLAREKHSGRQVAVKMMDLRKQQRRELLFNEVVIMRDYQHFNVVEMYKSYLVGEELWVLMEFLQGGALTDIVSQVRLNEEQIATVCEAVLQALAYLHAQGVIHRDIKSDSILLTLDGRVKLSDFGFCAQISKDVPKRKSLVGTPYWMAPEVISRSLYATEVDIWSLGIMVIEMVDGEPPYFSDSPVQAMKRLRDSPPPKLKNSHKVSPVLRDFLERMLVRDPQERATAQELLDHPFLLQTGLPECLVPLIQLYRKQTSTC

[11] = target: Serine/threonine-protein kinase PAK 6 (Homo sapiens) (UniProt Q9NQU5); conditions: at 1 µM
[12] = system: Tyrosine-protein kinase ABL1 (Homo sapiens), P00519 [E255K]; conditions: at 0.1 µM
[13] = system: Tyrosine-protein kinase ABL1 (Homo sapiens), P00519 [E255K]; conditions: at 1 µM
[14] = system: Tyrosine-protein kinase ABL1 (Homo sapiens), P00519 [H396P]; conditions: at 0.1 µM
[15] = system: Tyrosine-protein kinase ABL1 (Homo sapiens), P00519 [H396P]; conditions: at 1 µM
[16] = system: Tyrosine-protein kinase ABL1 (Homo sapiens), P00519 [M351T]; conditions: at 0.1 µM
[17] = system: Tyrosine-protein kinase ABL1 (Homo sapiens), P00519 [M351T]; conditions: at 1 µM
[18] = system: Tyrosine-protein kinase ABL1 (Homo sapiens), P00519 [Q252H]; conditions: at 0.1 µM
[19] = system: Tyrosine-protein kinase ABL1 (Homo sapiens), P00519 [Q252H]; conditions: at 1 µM
[20] = system: Tyrosine-protein kinase ABL1 (Homo sapiens), P00519 [T315I]; conditions: at 0.1 µM

Chain of Serine/threonine-protein kinase PAK 1 (Homo sapiens) (Q13153 whole entry): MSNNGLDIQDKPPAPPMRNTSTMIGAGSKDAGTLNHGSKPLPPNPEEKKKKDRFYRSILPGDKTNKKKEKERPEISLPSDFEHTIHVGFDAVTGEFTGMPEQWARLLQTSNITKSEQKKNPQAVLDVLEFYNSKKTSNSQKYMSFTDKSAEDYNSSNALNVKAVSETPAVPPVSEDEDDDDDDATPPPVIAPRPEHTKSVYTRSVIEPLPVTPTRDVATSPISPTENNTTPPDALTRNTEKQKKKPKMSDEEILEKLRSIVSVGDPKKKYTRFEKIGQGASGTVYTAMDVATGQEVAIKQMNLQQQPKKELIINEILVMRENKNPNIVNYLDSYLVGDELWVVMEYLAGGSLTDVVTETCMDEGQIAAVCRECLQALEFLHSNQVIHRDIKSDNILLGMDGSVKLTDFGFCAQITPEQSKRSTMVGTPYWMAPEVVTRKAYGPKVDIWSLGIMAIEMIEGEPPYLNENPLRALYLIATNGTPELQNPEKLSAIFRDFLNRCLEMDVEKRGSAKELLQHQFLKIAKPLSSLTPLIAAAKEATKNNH
Chain of Serine/threonine-protein kinase 26 (Homo sapiens) (Q9P289 2-416 limits assumed): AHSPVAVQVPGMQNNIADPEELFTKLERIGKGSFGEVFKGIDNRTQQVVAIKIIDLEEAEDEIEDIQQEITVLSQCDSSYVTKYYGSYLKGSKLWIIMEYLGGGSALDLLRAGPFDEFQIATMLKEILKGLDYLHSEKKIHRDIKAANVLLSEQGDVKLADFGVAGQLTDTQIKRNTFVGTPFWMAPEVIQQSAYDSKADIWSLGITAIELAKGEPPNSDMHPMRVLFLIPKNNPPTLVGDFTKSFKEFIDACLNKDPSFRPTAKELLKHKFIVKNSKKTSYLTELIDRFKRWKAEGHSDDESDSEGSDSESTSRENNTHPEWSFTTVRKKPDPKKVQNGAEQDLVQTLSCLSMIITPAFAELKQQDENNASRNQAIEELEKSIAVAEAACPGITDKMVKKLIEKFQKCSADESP

Structure (SMILES) | inhibition [1] | inhibition [2] | inhibition [3] | inhibition [4] | inhibition [5] | inhibition [6] | inhibition [7] | inhibition [8] | inhibition [9] | inhibition [10] | inhibition [11] | inhibition [12] | inhibition [13] | inhibition [14] | inhibition [15] | inhibition [16] | inhibition [17] | inhibition [18] | inhibition [19] | inhibition [20]
CS(=O)(=O)Nc1ccc(N/C=C2\C(=O)Nc3ccccc32)cc1 | -0.36% | -4.5% | -3.06% | -1.89% | -3.37% | -3.72% | -2.59% | -2.35% | 0.84% | -9.71% | -8.06% | -0.28% | 3.16% | -0.26% | 10.9% | 1.98% | 16.4% | 1.09% | 11% | 0.68%
O=C1NC(=O)C(c2ccc(Cl)cc2)=C1Nc1ccc(Cl)c(C(=O)O)c1 | -0.4% | -2.53% | 2.15% | -1.89% | -1.88% | -3.46% | -2.5% | 0.14% | 0.32% | 13.1% | -0.68% | 2.02% | -2.33% | -0.65% | 1.82% | 1.3% | 4.53% | 1.18% | 1.68% | 0.69%
CS(=O)(=O)CCN(CC#N)Cc1ccc(-c2ccc3ncnc(Nc4ccc(OCc5cccc(F)c5)c(Cl)c4)c3c2)o1 | 0.46% | 1.88% | 4.88% | 0.62% | 0.16% | 2.04% | 4.29% | 0.28% | -0.85% | -6.8% | -7.94% | 0.94% | 1% | 1.77% | 1.89% | 0.73% | 0.36% | 0.95% | 0.42% | -0.08%
COc1cccc(-n2ncc3c(N/N=C/c4cccc(F)c4)ncnc32)c1 | 2.84% | 6.15% | 6.44% | 0.05% | 0.67% | 1.51% | 2.17% | -1.62% | -8.07% | 12.7% | -4.69% | 40.5% | 84.1% | 51% | 87.6% | 52.3% | 88% | 60.9% | 90.3% | 10.8%
CCn1c(-c2nonc2N)nc2cnc(Oc3cccc(NC(=O)c4ccc(OCCN5CCOCC5)cc4)c3)cc21 | 2.57% | 3.65% | 5.84% | -0.41% | 0.34% | -3.22% | 2.69% | 1.02% | -0.29% | -6.86% | -8.77% | 3.79% | 3.89% | 4.58% | 4.2% | 2.23% | 2.73% | 4.73% | 3.88% | 4.38%
Cn1cc(C=C2C(=O)Nc3cccnc32)c2ccccc21 | 1.1% | 5.04% | 6% | 0.8% | 0.31% | 2.68% | 3% | -6.57% | -5.19% | -3.53% | 0.69% | 5.17% | 28.1% | 7.05% | 37.5% | 3.06% | 35.9% | 6.07% | 33.2% | 8.02%
COc1ccc2cc(-c3c(-c4ccncc4)nc(-c4ccc([S+](C)[O-])cc4)n3C)ccc2c1 (stereo not given) | -1.05% | 4.83% | 2.57% | 1.33% | 1.31% | 3.03% | 3.28% | -4.32% | -3.64% | -2.25% | -0.4% | 2.75% | 1.85% | 0.68% | 3.52% | 0.25% | 2.54% | 1.22% | 5.05% | 1.07%
Cc1ccc(NC(=O)c2ccnc(N3CCCC3)c2)cc1-c1ccc(C(=O)NCC2CC2)cc1 | 6.65% | 5.46% | 8.39% | 1.66% | 0.96% | 4.52% | 5.08% | -9.56% | -5.63% | -2.61% | -7.72% | 1.9% | 5.48% | 3% | 2.43% | 0.54% | 9.12% | 2.92% | 12.4% | 0.94%
CS(=O)(=O)CCNCc1nc(-c2ccc3ncnc(Nc4ccc(F)c(Cl)c4)c3c2)cs1 | 0.43% | 2.77% | 4.21% | 1.56% | 1.25% | 2% | 3.08% | 2.01% | 8.16% | 5.79% | 0.67% | 2.57% | 10.6% | 5.57% | 16.2% | 0.97% | 12.9% | 3.6% | 16% | 1.06%
COc1ccc(-c2ccncc2)cc1C(N)=O | -5.1% | 4.54% | 10% | 2.37% | 3.02% | 5.3% | 10.3% | 5.08% | 8.05% | -8.8% |  | 2.26% | 3.56% | 4.08% | 3.48% | -0.68% | -0.45% | 3.19% | 2.33% | 2.27%
COc1ccc(-c2nn3ncccc3c2-c2ccnc(Nc3ccc(Cl)c(C(F)(F)F)c3)n2)cc1 | 0.3% | 2.46% | 0.59% | -0.08% | 0.63% | 2.32% | 2.56% | 1.71% | -1.65% | -0.34% | -4.72% | 0.96% | 5.54% | 0.79% | 8.65% | 2.03% | 26.5% | 4.06% | 18.9% | 1.74%
Cc1nnc(-c2ccc(C)c(-c3ccc(C(=O)Nc4cccc(C#N)c4)cc3)c2)o1 | -0.56% | 5.8% | 1.41% | 0.71% | 0.48% | 2.48% | 2.15% | 0.22% | -1.12% | -9.89% | -7.37% | 2% | 4.21% | -0.02% | 3.51% | -0.06% | 2.91% | 3.04% | 4.21% | 1.53%
NS(=O)(=O)c1cccc(-c2ccc3c(NC(=O)C4CC4)n[nH]c3c2)c1 |  | -1.17% | 0.04% | -1.52% | -1.15% | -2.1% | -0.67% | 7.33% | -5.95% | 2.48% | -8.66% | 1.26% | 7.94% | 3.4% | 21.7% | 7.02% | 20.2% | 2.5% | 9.03% | 3.32%
O=C1NC(=O)C(c2cccc(Cl)c2)=C1Nc1ccc(O)c(Cl)c1 | 11.2% | 2.76% | 4.48% | 0.61% | -0.45% | 1.1% | 1.4% |  |  | 3.63% | -3.45% | 0.46% | -0.55% | 1.43% | 1.01% | -0.1% | 1.15% | -0.15% | 2.63% | 1.14%
CCCN1CCC=C(c2ccc(Nc3nc(Nc4ccccc4C(N)=O)c4cc[nH]c4n3)c(C)c2)C1 | -1.15% | 8.77% | 12.7% | 2.2% | 3.03% | 5% | 6.44% | 6.43% | 14.2% |  | -5.41% | -0.02% | 5.11% | 2.87% | 7.11% | 1.17% | 5.02% | 3.91% | 8.95% | 1.37%
Nc1ncnc2occ(-c3ccc(NC(=O)Nc4cc(C(F)(F)F)cc(C(F)(F)F)c4)cc3)c12 |  | 4.71% | 3.65% | 2.1% | 0.99% | 2.26% | 3.84% | 1.39% | 4.07% | 1.06% | 7.94% | 3.79% | 25.5% | 18.5% | 68.1% | 48.5% | 80.9% | 45% | 75.5% | 42.5%
CS(=O)(=O)CCNCc1ccc(-c2ccc3ncnc(Nc4ccc(OCc5ccccc5)c(Cl)c4)c3c2)o1 | 0.42% | -1.29% | 7.48% | 0.77% | -0.12% | -0.48% | -0.08% | -6.06% | -8.65% |  |  | 1.33% | 0.95% | 0.8% | 3.2% | 1.7% | 2.85% | 1.92% | 3.15% | 1.4%
Cc1ccc(C(=O)NC2CCCCC2)cc1-c1ccc(C(=O)NCC2CC2)cc1 | -1.45% | 6.65% | 4.6% | 2.09% | 1.97% | 4.22% | 4.44% | 4.34% | 13.6% | -2.81% | -8.15% | 0.94% | -0.03% | 4.41% | 0.31% | 3.58% | 2.26% | 3.13% | 2.92% | 1.36%
NCc1ccc(-c2nc(-c3ccc(Cl)c(O)c3)c(-c3ccncc3)[nH]2)cc1 | 0.12% | 1.09% | 2.83% | -1.23% | -1.01% | -0.7% | -0.37% |  | -6.81% | 7.6% | 0.88% | 7.57% | 43.3% | 9.07% | 48.9% | 11.2% | 43.9% | 7.54% | 38.4% | 3.08%
COc1cc2ncn(-c3cc(OCc4ccccc4C(F)(F)F)c(C(N)=O)s3)c2cc1OC |  | 3.79% | 7.26% | 1.94% | 1.77% | 5.55% | 5.02% | 1.8% | 2.59% | -0.96% | -0.46% | 0.92% | 13.5% | 5.99% | 23% | 3.68% | 19.2% | 5.63% | 21.9% | 3.84%
c1cnn2ncc(-c3ccnc(Nc4ccc5c(c4)OCCO5)n3)c2c1 | -0.78% | 3.98% | 4.56% | 4.04% | 3.37% | 4.71% | 4.73% | 8.91% | 14.7% | 2.92% | 9.62% | 4.75% | 20.4% | 6.51% | 34.4% | 6.73% | 40.9% | 9.02% | 40.7% | 6.27%
